This passage reports growth results from PubChem BioAssay (NCI).

Compounds without any hit were thinned out: in the full panel of roughly 83,000, 20% have a hit.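 Cells were grown in 96-well plates and exposed to the test compound at a single concentration for 48 hours; results are reported as percent growth, with values below 10 considered active.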 A number with no mark means an inactive call. Active and inactive are the calls of the source.

Test systems include DU-145 prostate; K-562 leukemia; MALME-3M melanoma; MDA-MB-231 breast; RXF 393 renal; SF-268 CNS; SF-295 CNS; SF-539 CNS; UACC-257 melanoma; M14 melanoma; HCT-15 colon; HT29 colon; SNB-75 CNS; SNB-19 CNS; U251 CNS; PC-3 prostate; SK-MEL-5 melanoma; UACC-62 melanoma; LOX IMVI melanoma; SK-MEL-28 melanoma.
Assay in all cases: NCI-60 one-dose screen, 48 h (100 = growth as untreated, 0 = no growth, -100 = all killed)
Conditions in all cases: 10 µM unless noted

Take `CC(C)CCSc1nc(-c2ccc(F)cc2)c(C#N)c(N2CCN(C)CC2)n1`: the growth was 94.4% in the test on DU-145 prostate; 62.7% in the test with K-562 leukemia; 97.4% in the test on MALME-3M melanoma; 53.3% in the test with MDA-MB-231 breast; 78.8% in the test with RXF 393 renal; 83% in the test with SF-268 CNS. In addition, the growth was 101% in the test on SF-295 CNS; 93.1% with SF-539 CNS; 64.1% in the test on UACC-257 melanoma; 94.7% in the test with M14 melanoma; 83.6% with HCT-15 colon; 82.2% with HT29 colon. Besides, the growth with SNB-75 CNS is 73%; in the test on SNB-19 CNS, 91.7%; with U251 CNS, 77.6%; in the test with PC-3 prostate it was 65%; in the test on SK-MEL-5 melanoma it was 90.4%; with UACC-62 melanoma it was 87.2%. In addition, the growth in the test with LOX IMVI melanoma was 77.6%; in the test on SK-MEL-28 melanoma, 96.5%.

For `CN(C)CCCN1c2ccccc2CCc2ccccc21`, the growth in the test on DU-145 prostate was 113%; in the test with K-562 leukemia, 94.9%; in the test with MALME-3M melanoma it was 151%; in the test on MDA-MB-231 breast it was 79%; in the test with RXF 393 renal, 78.6%; with SF-268 CNS, 95.1%. Also, the growth is 106% in the test on SF-295 CNS; 117% in the test with SF-539 CNS; 103% in the test on UACC-257 melanoma; 128% in the test with M14 melanoma; 96.6% with HCT-15 colon; 83.5% with HT29 colon. Further, the growth with SNB-75 CNS was 50.8%; with SNB-19 CNS it was 94.1%; in the test on U251 CNS, 91.6%; in the test on PC-3 prostate, 82.8%; in the test with SK-MEL-5 melanoma, 75.3%; in the test on UACC-62 melanoma it was 94%. Besides, the growth with LOX IMVI melanoma is 106%; in the test with SK-MEL-28 melanoma, 102%.

As to `C#C[C@]1(O)CC[C@H]2[C@@H]3CC=C4c5sc(-c6cccc(Br)c6)nc5CC[C@]4(C)[C@H]3CC[C@@]21C`, the growth in the test on DU-145 prostate is 88.6%; in the test with K-562 leukemia, 6.54% (active); in the test on MALME-3M melanoma, 100%; in the test on MDA-MB-231 breast it was 79.9%; in the test on RXF 393 renal it was 37.3%; in the test on SF-268 CNS, 72.4%. For the same molecule, the growth in the test with SF-295 CNS is 55.5%; in the test with SF-539 CNS, 37.6%; in the test on UACC-257 melanoma, 80.7%; in the test with M14 melanoma, 69.3%; in the test on HCT-15 colon it was 61.7%; with HT29 colon, 83.1%. Further, the growth was 59% with SNB-75 CNS; 84.6% with SNB-19 CNS; 70.9% in the test on U251 CNS; 57.2% in the test with PC-3 prostate; 99.9% in the test with SK-MEL-5 melanoma; 89.9% in the test with UACC-62 melanoma. In addition, the growth in the test with LOX IMVI melanoma was 71.6%; in the test with SK-MEL-28 melanoma, 54.7%.

As to `C=CCCCCOc1cccc(/C=C2\N=C3SCCCN3C2=O)c1`, the growth was 108% in the test with DU-145 prostate; 91.5% in the test on K-562 leukemia; 115% with MALME-3M melanoma; 88.6% with MDA-MB-231 breast; 114% in the test with RXF 393 renal; 110% in the test on SF-268 CNS. In addition, the growth in the test with SF-295 CNS was 96%; in the test with SF-539 CNS it was 104%; in the test on UACC-257 melanoma, 112%; with M14 melanoma it was 103%; in the test with HCT-15 colon, 90%; in the test with HT29 colon it was 90.1%. Besides, the growth was 91.1% in the test with SNB-75 CNS; 99.9% in the test on SNB-19 CNS; 92.7% in the test on U251 CNS; 95.3% in the test with PC-3 prostate; 99% in the test on SK-MEL-5 melanoma; 87.6% in the test on UACC-62 melanoma. Moreover, the figures for the growth in the test with LOX IMVI melanoma and with SK-MEL-28 melanoma were 88.7% and 108%, respectively.

Consider `CC(SC(C)C(=O)N/N=C/c1cccc(Cl)c1)C(=O)N/N=C\c1cccc(Cl)c1` (stereo not given), for which the growth in the test on DU-145 prostate is 71.9%; with K-562 leukemia, 79.7%; with MALME-3M melanoma, 88.9%; in the test with MDA-MB-231 breast it was 28.1%; with RXF 393 renal it was 91.2%; in the test on SF-268 CNS, 69%. Also, the growth with SF-295 CNS is 66.2%; with SF-539 CNS, 106%; in the test on UACC-257 melanoma, 104%; with M14 melanoma it was 85.1%; in the test with HCT-15 colon, 86.5%; in the test on HT29 colon, 79%. Also, the growth in the test on SNB-75 CNS was 83.7%; with SNB-19 CNS, 89.5%; in the test with U251 CNS it was 48.2%; in the test on PC-3 prostate, 53.5%; with SK-MEL-5 melanoma it was 98.2%; in the test with UACC-62 melanoma, 92.1%. In addition, the growth in the test with LOX IMVI melanoma is 7.06% (active); in the test on SK-MEL-28 melanoma, 117%.

For `COc1ccc(/C(C)=N/NC(=O)CSc2nc3ccccc3c(=O)n2CCc2ccc(S(N)(=O)=O)cc2)cc1`, the growth in the test with DU-145 prostate was 1.74% (active); in the test on K-562 leukemia, 30.4%; in the test on MALME-3M melanoma it was -21.4% (active); in the test with MDA-MB-231 breast, -10.9% (active); in the test on RXF 393 renal it was 29.7%; in the test with SF-268 CNS, 28.3%. Also, the growth in the test on SF-295 CNS is 28.5%; with SF-539 CNS, 14.4%; with UACC-257 melanoma it was 25.9%; with M14 melanoma it was 38.4%; in the test on HCT-15 colon, 65.3%; with HT29 colon, -10% (active). For the same molecule, the growth in the test on SNB-75 CNS is -26.2% (active); in the test on SNB-19 CNS it was 35.4%; with U251 CNS, -32.9% (active); with PC-3 prostate, -12.8% (active); with SK-MEL-5 melanoma, -26.3% (active); with UACC-62 melanoma, 27.3%. Besides, the growth with LOX IMVI melanoma is 28.3%; in the test with SK-MEL-28 melanoma it was 43.1%.

Turning to `CCN(CC)c1cc(C)c(Cc2c(OC)ccc3ccccc23)cc1C`, the growth was 105% in the test with DU-145 prostate; 84.7% in the test on K-562 leukemia; 102% with MALME-3M melanoma; 98.6% in the test with MDA-MB-231 breast; 101% in the test with RXF 393 renal; 95.7% in the test on SF-268 CNS. For the same molecule, the growth in the test on SF-295 CNS is 103%; with SF-539 CNS, 103%; in the test with UACC-257 melanoma, 96.8%; in the test on M14 melanoma it was 90.8%; in the test on HCT-15 colon it was 97.8%; with HT29 colon, 73.7%. The growth in the test with SNB-75 CNS is 91.1%; in the test on SNB-19 CNS, 93.2%; in the test with U251 CNS, 94.9%; in the test on PC-3 prostate, 83.9%; in the test with SK-MEL-5 melanoma it was 99.4%; in the test with UACC-62 melanoma, 79.8%. Moreover, the figures for the growth with LOX IMVI melanoma and with SK-MEL-28 melanoma were 94.9% and 100%, respectively.

Regarding `CC(C)(CCc1ccccn1)C(=O)CCCc1ccccn1`, the growth in the test with DU-145 prostate was 109%; in the test with K-562 leukemia, 95%; in the test with MALME-3M melanoma it was 70.4%; in the test on MDA-MB-231 breast, 96.2%; in the test on RXF 393 renal, 117%; with SF-268 CNS it was 105%. Besides, the growth in the test on SF-295 CNS is 120%; in the test with SF-539 CNS it was 114%; in the test on UACC-257 melanoma it was 109%; in the test with M14 melanoma, 98.7%; in the test with HCT-15 colon, 108%; in the test with HT29 colon, 97%. For the same molecule, the growth in the test on SNB-75 CNS is 102%; in the test on SNB-19 CNS, 94%; with U251 CNS, 100%; with PC-3 prostate, 89%; with SK-MEL-5 melanoma it was 104%; with UACC-62 melanoma, 89.8%. Moreover, the growth is 94.2% with LOX IMVI melanoma and 115% with SK-MEL-28 melanoma.
